For 40 compounds, growth results are on record in PubChem BioAssay (NCI).

The panel holds about 83,000 compounds, 20% with a hit somewhere; the sample as a whole holds those more often.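 Single-concentration screen, 48 h exposure, 96-well plates. Endpoint: percent growth. Below 10 = active.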 Unmarked numbers belong to inactive results. Active and inactive are the calls of the source.

This test has as its system HCC-2998 colon. As to the kind of experiment: NCI-60 one-dose screen, 48 h (100 = growth as untreated, 0 = no growth, -100 = all killed). The following applies: 10 µM. How it is done:
Growth inhibition of the HCC-2998 human tumor cell line is measured as a screen for anti-cancer activity. Cells are grown in 96 well plates and exposed to the test compound for 48 hours. Compounds are tested at a single concentration, which is 10^-5 M for most compounds. The reported endpoint is percent growth (GI% or GIPRCNT), where numbers from 0 - 100% represent growth inhibition, and numbers from -100% - 0 represent cell death. For example, a value of 40 represents 60% growth inhibition. A value of 0 means no net growth occurred over the course of the experiment. A value of -40 indicates 40% of cells at the beginning of the experiment died by the end of the experiment. A value of -100 means all cells are dead at the end of the experiment.
NCI-60 Human Tumor Cell Lines Screen was performed using the standard one-dose NCI protocol, which is described in more detail at https://dtp.cancer.gov/discovery_development/nci-60/default.htm.
Compounds with GIPRCNT values below 10 were considered active. Activity score was based on GIPRCNT using the following formula: […]
Score is 0 for GIPRCNT values of 100 or above, 50 for GIPRCNT values of 0, and 100 for GIPRCNT values of -100.
Consider `Cc1ccc(C(=O)Nc2ccc(-n3c(C)nc4c(cnn4-c4ccccc4)c3=O)cc2)cc1`, for which the growth was 88.4%. `CCCCOc1ccc(Nc2nc3ccccc3nc2Nc2ccc(OCCCC)cc2)cc1`: the growth is 106%. Then `CNC(=O)c1cc(-c2ccc(NC(=O)Nc3ccc(C)cc3)cc2)nc2cccnc12`, with 121%; and `COc1cc2c(c(OC)c1OC)C(=O)CC(c1cccc(NC(=O)c3cccc(N)c3)c1)O2` (stereo not given), with 114%; and `COc1cc2c(cc1OC)/C(=C\c1sc(Nc3ccc(O)cc3)nc1O)C(C(=O)O)=N2`, with 36.7%. The result for `CCOc1ccc(Nc2nc3ccccc3nc2Nc2ccc(OCC)cc2)cc1` reads 90.2%; that for `COc1ccc(-c2ccc(SCC(=O)Nc3ccc(C#N)cc3)nn2)cc1`, 104%. The result for `Cc1cc2nc3c4ccccc4n(CCO)c3nc2cc1C` reads 123%; that for `CO[C@H]1CSS[C@@H]1Cn1nc(-c2ccc(Oc3ccccc3)cc2)c2c(N)ncnc21`, 14%. As for `S=c1nc(-c2ccccc2)cc(-c2cc3ccccc3nc2Cl)[nH]1`, the growth was 104%. In the case of `Cc1ccc(-c2ccc(SCC(=O)Nc3ccc(S(N)(=O)=O)cc3Br)nn2)cc1`, the growth was 39.4%. The result for `Cc1cccc2cc(-c3cc(-c4ccccc4)nc(=O)[nH]3)c(Cl)nc12` reads 102%.

For `COc1ccc(C(=O)CSc2nnc(-c3c[nH]c4ccccc34)n2-c2ccccc2)cc1`, the growth is 77.8%. Then `CS(=O)(=O)Nc1ccc(-c2ccc3c(c2)ncn3-c2ccc(NC(=O)Nc3ccc(Br)cc3)cc2)cc1`, with 18%; and `COc1cc(NC(=O)CSc2nnc(-c3ccc4nc(-c5ccc(Cl)cc5)[nH]c4c3)o2)cc(OC)c1OC`, with 110%. Then `O=C(CNc1nc(-c2ccccc2)cs1)Nc1ccc(Br)cc1`, with -98.1% (active); and `COc1cnc2c(c1)C(=O)c1c-2n(CCCNCCO)c(=O)c2cc(OC)c(OC)cc12`, with 30.3%. The result for `O=c1[nH]c2ccc(Cl)cc2cc1CSc1ccc(Nc2nccc(-c3ccc4ccccc4c3)n2)cc1` reads 79.6%. In the case of `O=C(Nc1ccc(F)c(Cl)c1)c1cc(-c2ccc(F)cc2F)ccc1O`, the growth is 4.97% (active). The result for `Cc1ccc(-c2nc(Nc3ccccc3C(=O)O)c3ccccc3n2)cc1` reads 5.44% (active). Turning to `Cc1ccc2nc(COc3ccc(C(=O)NNC(=S)NC(=O)c4ccccc4)cc3)[nH]c2c1`, the growth is 66.1%. Then `Cc1ccc(/C=C(\C#N)n2nnc3c(F)cccc32)cc1`, with -20.1% (active); and `O=C(Cn1cc(CSc2nnc3oc4ccccc4n23)nn1)Nc1cccc(Cl)c1`, with 84.7%. Regarding `Cc1ccc2nc(COc3ccc(C(=O)NNC(=S)NCCc4ccccc4)cc3)[nH]c2c1`, the growth was 73.9%. The result for `COc1ccc(-c2ccc(/C=N/NC(=O)c3[nH]c4ccc(Br)cc4c3-c3ccccc3)s2)cc1` reads 112%; that for `O=c1oc2ccc(-c3ccc(F)cc3F)cc2c(=O)n1-c1ccc(F)cc1`, 7.52% (active); that for `Nc1nc(Nc2ccc(Cl)cc2)n(Cc2cccc(Br)c2)n1`, -71.6% (active). Then `COc1cccc(COc2ccc(/C=C3\Oc4cc(O)ccc4C3=O)cc2)c1`, with 25.2%; and `CC(=O)Nc1ccc(-c2cn(-c3cccc(C(=O)Nc4cccc(OC(F)(F)F)c4)c3)nn2)cn1`, with 110%; and `COc1cc(/C=N/NC(=O)c2ccc3nc(-c4ccc(Cl)cc4)[nH]c3c2)cc(OC)c1OC`, with -39.7% (active). With `CC(=O)Nc1ccc(-n2cnc3cc(-c4ccc(O)cc4)ccc32)cc1C`, the growth is 60.7%. The result for `CC(=O)C1=C(C)NC(SCC(=O)Nc2ccc(S(=O)(=O)Nc3cc(C)on3)cc2)=NC1c1ccccc1` (stereo not given) reads 112%; that for `COc1ccc([C@H]2C(C(=O)c3ccc(Cl)cc3)C3(N[C@@H]2c2ccccc2)C(=O)Nc2ccc(Cl)cc23)cc1` (stereo not given in full), -59.3% (active). Then `CN1CCN(c2ccc(Nc3nc(NCCNC(=O)c4ccc(C(F)(F)F)cc4)c4sccc4n3)cc2)CC1`, with -22.5% (active); and `COc1ccc(N(C)c2cc(C#N)nc3ccccc23)cc1/C=C/C(=O)NO`, with -94.8% (active). The result for `Cc1cc(C(F)(F)F)ccc1C(=O)Nc1sc2c(c1C#N)CCC(=O)C2` reads -10.6% (active).

As for `COc1ccc(-c2ccc(/C=N/NC(=O)c3[nH]c4ccc(Br)cc4c3-c3ccccc3)o2)cc1`, the growth was 63%. Then `N[C@@H](CSSC[C@H](N)C(=O)Nc1ccc(OCC2CCCC2)cc1)C(=O)Nc1ccc(OCC2CCCC2)cc1`, with -96.5% (active). Then `O=c1cc(-c2ccccc2)oc2cc(OCCCNCc3ccccc3)cc(O)c12`, with -95.8% (active). Take `COc1ccc(CCN2C(=O)/C(=C/c3csc(C#N)n3)SC2=S)cc1`: the growth was -32.8% (active).
